CR mimetic SO – yeast age-related superoxide inhibition as caloric restriction mimetic. hit rate 0.18% among 330,000. superoxide response (% of plate mean), % at 10 µM. S. cerevisiae aged cells, superoxide DHE fluorescence; stronger effect = lower value;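 active = superoxide response under a set limit, about three screen SD below normal, cut at about 65% in these data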;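 also: yeast aged for seven days with compound at 30 °C before DHE staining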
NR3A LBD binder – modulators (binders) of human NR3A ligand-binding domain | NR3A LBD differential scanning fluorimetry, Tm shift; 0% = protein alone, 100% = glycine-bound protein | Tm shift relative to glycine control, % at 25 µM | hit rate 2.5% among 340,000 | AID 1259313;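 active = melting temperature shift of at least 10% of the positive control shift, at one fixed dose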
dFosB activator – enhances mouse delta FosB homodimer DNA binding | purified delta FosB, TAMRA-CDK5 oligo fluorescence polarization; percent of positive-control signal above neutral wells | activation, % at 25 µM | hit rate 0.99% among 340,000;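 active = mean activation above about 17%, with every replicate also reaching it, limit read from the data, passing the limit was not always enough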
Target sequence (P13346 whole entry, looked up): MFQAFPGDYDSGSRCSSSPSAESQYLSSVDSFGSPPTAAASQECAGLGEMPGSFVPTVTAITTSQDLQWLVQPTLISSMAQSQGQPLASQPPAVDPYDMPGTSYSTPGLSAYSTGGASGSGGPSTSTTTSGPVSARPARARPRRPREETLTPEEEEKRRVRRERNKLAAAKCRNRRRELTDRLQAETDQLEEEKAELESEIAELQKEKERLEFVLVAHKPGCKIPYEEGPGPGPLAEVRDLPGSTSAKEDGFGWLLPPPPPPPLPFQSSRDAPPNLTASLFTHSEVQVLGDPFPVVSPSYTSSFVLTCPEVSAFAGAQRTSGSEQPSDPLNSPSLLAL
NALP1 yeast inh – NALP1 inhibition. S. cerevisiae NALP1/ASC/caspase-1 growth, X-gal OD620, 72 h. inhibition, % at 10 µM. hit rate 0.61% among 280,000; in the data active = inhibition mostly above about 24%, no sharp cut-off; inactive = mostly below about 32%
UBC13 polyUb – blocks human UBC13 polyubiquitin chain formation; P61088; TR-FRET; inhibition, % at 20 µM; hit rate 0.47% among 330,000; AID 485273; in the data active = inhibition above about 45%, passing the limit was not always enough
A number is an active result; - = inactive; . = not tested or not shown. Most compounds without a hit are left out; they make up all but 4.3% or so of the library.

SMILES	CR mimetic SO	NR3A LBD binder	dFosB activator	NALP1 yeast inh	UBC13 polyUb
C/C(=N\OC(=O)c1cccc(C)c1)c1sc(-c2ccccc2)nc1C	-	18	-	-	-
Oc1cnn(-c2ccccc2)c1	-	15	-	.	-
CC1=CC(=O)c2c(O)ccc(O)c2C1=O	-	.	.	-	.
O=C(/C=C/c1ccc([N+](=O)[O-])cc1)c1cccnc1	-	24	-	-	-
C[C@@H]1CN([C@H](C)CO)C(=O)c2cc(NC(=O)C3CCCCC3)ccc2O[C@@H]1CN(C)Cc1ccc(C(F)(F)F)cc1	-	-	-	.	-
O=C(Nc1nc2ccccc2s1)c1ccc(F)cc1	-	-	-	-	-
COc1ccc(CNC(=O)CNC(=O)N2CC(=O)Nc3ccccc32)cc1	-	-	-	-	-
COc1cc(/C=C/c2ccc3cccc(O)c3n2)cc(Br)c1OC	-	-	-	-	-
COc1ccc(OCc2nc3c4c(ncn3n2)-c2ccccc2CC42CCCC2)cc1	-	-	-	-	-
O=C1CC(N(CCc2ccccc2)C(=S)Nc2ccccc2)C(=O)N1c1ccc(Br)cc1 (stereo unspecified)	-	29	-	-	-
Cc1cc(C(=O)NN)c2cc(Br)ccc2n1	-	-	-	-	-
O=C(Nc1ccccc1Cl)NC1(C(=O)NCC2CCCO2)CCCCC1 (stereo unspecified)	-	-	-	-	-
CCCNS(=O)(=O)c1ccc(OCC(=O)N(C)Cc2ccccc2)cc1	60	-	-	-	-
N#CC1C(=O)c2ccccc2C1c1ccccc1 (stereo unspecified)	.	20	-	.	.
CN1CCN(c2ccccc2/C=C2/C(=O)Nc3ccccc32)CC1	-	-	-	-	-
O=[N+]([O-])c1ccc2nc(-c3cccnc3)[nH]c2c1	-	-	-	-	-
COc1ccc(C(=O)O/N=C(\N)c2cccc(C)c2)cc1OC	-	18.4	-	-	-
CCOC(=O)C1=C(COC(=O)CCc2ccc(CC)cc2)NC(=O)NC1C (stereo unspecified)	-	-	-	.	-
CN(c1ccccc1)S(=O)(=O)c1cccc(C(=O)OCC(=O)NCc2ccco2)c1	-	-	-	24	-
CCOC(=O)N1CCN(C(=O)CSc2nnc(-c3cc(OC)cc(OC)c3)o2)CC1	-	11	-	-	-
CCc1cccc(CC)c1NC(=O)C1CC(=O)N(c2ccc3c(c2)OCCO3)C1 (stereo unspecified)	-	-	-	-	-
Cc1c(C(=S)Nc2ccccc2)cnn1-c1ccc([N+](=O)[O-])cc1	-	-	-	-	-
O=C(NCCN1CCCOC1=O)C(=O)NCCN1CCCOC1=O	-	-	-	.	-
Cc1ccc(O)c(-c2cc(C(=O)Nc3ccc(S(=O)(=O)Nc4nc(C)cc(C)n4)cc3)[nH]n2)c1	-	30	-	-	-
CCOC(=O)c1c(NC(=O)Cc2ccccc2)sc2c1CC(C)(C)NC2(C)C	-	-	-	-	-
SMILES	CR mimetic SO	NR3A LBD binder	dFosB activator	NALP1 yeast inh	UBC13 polyUb
COCCNC(=O)COc1ncnc2ccc(Br)cc12	-	13	-	-	-
CCc1ccc(C2NC(=S)NC3=C2C(=O)N(c2ccccc2OC)C(c2ccc(CC)cc2)N3)cc1 (stereo unspecified)	-	-	101	-	-
COc1ccc(-n2nnnc2SCC(=O)c2cccc(OC)c2)cc1	-	-	-	-	-
O=C(Nc1ccccn1)c1ccc(Br)c(S(=O)(=O)N2CCCCC2)c1	-	12.6	-	-	-
Oc1ccc(Br)cc1-c1cc(-c2ccccc2)n[nH]1	-	29	-	-	-
Cc1ccc(/C=C\c2nccc3c2[nH]c2ccccc23)cc1	-	14	42	-	-
O=C1CC2(CCCCC2)Oc2ccc(Cl)cc21	-	-	-	.	-
COc1ccc(NCc2ccc([N+](=O)[O-])s2)c(OC)c1	-	-	-	52	.
CCOCCCNCC(=O)Nc1ccc(S(=O)(=O)NC(C)CC)cc1 (stereo unspecified)	-	-	-	-	-
Cc1coc2cc3oc(=O)ccc3cc12	-	-	-	-	-
